What was measured:
Test in all cases: DAPPL (digital affinity profiling via proximity ligation, sequencing); 10 mM Tris-HCl pH 7.5, 50 mM NaCl, 1 mM DTT, 4% glycerol, room temperature, 30 min; GST-TFs on glutathione beads, 16-mer random dsDNA library, 0.1% formaldehyde crosslink after washing; high values mean tight binding
FEV = molecular target: T1, FEV (Homo sapiens, UniProt Q99581 1-238); conditions: protein: recombinant; tags: N-terminal GST; dsDNA, one strand shown
T1 sequence: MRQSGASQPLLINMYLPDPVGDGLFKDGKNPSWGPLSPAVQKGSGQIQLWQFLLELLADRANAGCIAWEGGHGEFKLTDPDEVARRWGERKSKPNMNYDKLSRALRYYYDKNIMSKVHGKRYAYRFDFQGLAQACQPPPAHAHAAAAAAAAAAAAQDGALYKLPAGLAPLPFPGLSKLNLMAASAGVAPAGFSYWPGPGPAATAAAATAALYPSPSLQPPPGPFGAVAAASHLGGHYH
Summary of the method: (§1)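 Pools of DNA-barcoded human transcription factors, expressed in yeast as GST fusions on glutathione beads and combined with a tag-only sample, were incubated with 200 nmole of a 16-mer random double-stranded DNA library. Incubation took 30 min at room temperature in Tris/NaCl/DTT/glycerol buffer and was followed by washing, 0.1% formaldehyde crosslinking, proximity ligation (BsaI/T4 ligase, 1 h, 37 °C), PCR amplification and sequencing on an Illumina NextSeq500. Binding signal is the ratio of a hexamer's read frequency for a factor to its frequency for the tag-only sample.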

ETV5 = ETV5 (Homo sapiens, UniProt P41161 1-510); conditions: protein: recombinant; tags: N-terminal GST; dsDNA, one strand shown
Chain of ETV5 (P41161 whole entry): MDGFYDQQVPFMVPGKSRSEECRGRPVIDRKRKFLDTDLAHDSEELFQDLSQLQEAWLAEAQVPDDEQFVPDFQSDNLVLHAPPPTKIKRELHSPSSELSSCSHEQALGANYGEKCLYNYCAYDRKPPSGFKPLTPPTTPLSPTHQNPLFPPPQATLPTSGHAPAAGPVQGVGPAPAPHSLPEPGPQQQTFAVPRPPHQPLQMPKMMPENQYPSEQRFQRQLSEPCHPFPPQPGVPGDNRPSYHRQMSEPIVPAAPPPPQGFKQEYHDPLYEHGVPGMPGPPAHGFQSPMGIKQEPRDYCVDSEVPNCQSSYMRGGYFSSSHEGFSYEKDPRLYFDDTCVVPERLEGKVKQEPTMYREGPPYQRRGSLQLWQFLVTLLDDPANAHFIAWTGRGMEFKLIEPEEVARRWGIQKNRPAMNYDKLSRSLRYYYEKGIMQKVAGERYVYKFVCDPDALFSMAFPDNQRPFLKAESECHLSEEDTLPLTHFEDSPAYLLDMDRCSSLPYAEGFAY
Summary of the method: as §1

HSF1 = HSF1 (Homo sapiens, UniProt Q00613 1-529); conditions: protein: recombinant; tags: N-terminal GST; chain copies: 3; dsDNA, one strand shown
Chain of HSF1 (Q00613 whole entry): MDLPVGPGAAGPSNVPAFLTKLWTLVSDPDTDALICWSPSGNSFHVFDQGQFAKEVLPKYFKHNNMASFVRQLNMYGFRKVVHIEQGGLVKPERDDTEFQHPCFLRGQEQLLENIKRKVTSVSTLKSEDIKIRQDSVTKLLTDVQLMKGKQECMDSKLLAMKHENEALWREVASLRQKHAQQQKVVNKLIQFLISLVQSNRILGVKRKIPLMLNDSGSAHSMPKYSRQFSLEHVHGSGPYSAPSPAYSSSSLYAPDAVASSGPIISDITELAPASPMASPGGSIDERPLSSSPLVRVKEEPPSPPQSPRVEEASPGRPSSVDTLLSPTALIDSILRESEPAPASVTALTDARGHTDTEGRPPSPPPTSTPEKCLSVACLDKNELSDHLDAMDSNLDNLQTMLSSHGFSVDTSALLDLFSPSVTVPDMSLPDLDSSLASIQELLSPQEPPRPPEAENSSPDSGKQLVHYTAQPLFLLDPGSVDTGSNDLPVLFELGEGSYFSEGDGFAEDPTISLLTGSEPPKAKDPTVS
Summary of the method: as §1

SPIC = molecular target: T2, SPIC (Homo sapiens, UniProt Q8N5J4 1-248); conditions: protein: recombinant; tags: N-terminal GST; dsDNA, one strand shown
T2 sequence: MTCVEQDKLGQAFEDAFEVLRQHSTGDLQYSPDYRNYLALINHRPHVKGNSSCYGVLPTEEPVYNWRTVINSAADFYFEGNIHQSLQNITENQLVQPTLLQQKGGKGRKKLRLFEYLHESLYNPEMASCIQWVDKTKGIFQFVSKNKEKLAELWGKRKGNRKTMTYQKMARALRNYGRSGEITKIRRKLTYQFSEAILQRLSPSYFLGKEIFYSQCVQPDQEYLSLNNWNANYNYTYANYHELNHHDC
Summary of the method: as §1

ELF4 = ELF4 (Homo sapiens, UniProt Q99607 1-663); conditions: protein: recombinant; tags: N-terminal GST; dsDNA, one strand shown
Chain of ELF4 (Q99607 whole entry): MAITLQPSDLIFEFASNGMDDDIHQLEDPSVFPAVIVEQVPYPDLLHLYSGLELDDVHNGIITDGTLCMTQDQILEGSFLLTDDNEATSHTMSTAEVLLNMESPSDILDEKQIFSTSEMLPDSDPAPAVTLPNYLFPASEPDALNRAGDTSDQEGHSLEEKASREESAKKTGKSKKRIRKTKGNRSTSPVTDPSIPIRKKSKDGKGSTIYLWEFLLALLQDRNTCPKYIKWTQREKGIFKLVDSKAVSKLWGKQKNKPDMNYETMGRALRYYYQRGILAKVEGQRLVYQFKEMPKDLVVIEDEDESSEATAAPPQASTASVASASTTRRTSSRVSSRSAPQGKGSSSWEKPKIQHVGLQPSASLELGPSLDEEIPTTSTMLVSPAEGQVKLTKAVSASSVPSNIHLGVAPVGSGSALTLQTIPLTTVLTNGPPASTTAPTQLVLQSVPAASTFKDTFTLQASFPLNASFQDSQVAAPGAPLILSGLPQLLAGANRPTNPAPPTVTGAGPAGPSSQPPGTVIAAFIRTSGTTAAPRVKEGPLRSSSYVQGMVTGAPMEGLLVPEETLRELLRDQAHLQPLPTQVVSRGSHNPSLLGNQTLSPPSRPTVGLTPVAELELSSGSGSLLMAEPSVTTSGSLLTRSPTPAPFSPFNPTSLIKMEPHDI
Summary of the method: as §1

ELK4 = molecular target: T3, ELK4 (Homo sapiens, UniProt P28324-2 1-405); conditions: protein: recombinant; tags: N-terminal GST; dsDNA, one strand shown
T3 sequence: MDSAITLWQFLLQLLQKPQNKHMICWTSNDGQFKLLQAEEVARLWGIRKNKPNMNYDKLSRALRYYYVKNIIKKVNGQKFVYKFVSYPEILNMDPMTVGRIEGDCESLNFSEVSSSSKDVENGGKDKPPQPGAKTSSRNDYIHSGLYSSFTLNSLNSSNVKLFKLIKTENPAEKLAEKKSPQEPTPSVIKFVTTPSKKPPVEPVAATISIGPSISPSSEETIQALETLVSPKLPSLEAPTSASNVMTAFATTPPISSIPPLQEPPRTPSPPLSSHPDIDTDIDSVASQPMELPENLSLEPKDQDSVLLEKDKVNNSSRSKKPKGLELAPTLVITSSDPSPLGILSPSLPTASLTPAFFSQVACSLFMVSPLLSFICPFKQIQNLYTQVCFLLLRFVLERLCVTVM
Summary of the method: as §1

ETV2 = molecular target: T4, ETV2 (Homo sapiens, UniProt O00321 1-342); conditions: protein: recombinant; tags: N-terminal GST; dsDNA, one strand shown
T4 sequence: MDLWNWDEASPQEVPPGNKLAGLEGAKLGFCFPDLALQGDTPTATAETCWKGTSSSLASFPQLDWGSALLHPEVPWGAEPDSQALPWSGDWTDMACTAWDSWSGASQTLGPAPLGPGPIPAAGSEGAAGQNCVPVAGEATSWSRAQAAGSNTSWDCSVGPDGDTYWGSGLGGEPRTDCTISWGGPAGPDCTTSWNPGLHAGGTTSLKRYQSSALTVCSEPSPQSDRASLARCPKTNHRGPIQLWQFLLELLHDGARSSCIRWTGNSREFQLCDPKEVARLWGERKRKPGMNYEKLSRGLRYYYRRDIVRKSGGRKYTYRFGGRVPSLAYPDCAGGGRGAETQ
Summary of the method: as §1

ELF3 = molecular target: T5, ELF3 (Homo sapiens, UniProt P78545 1-371); conditions: protein: recombinant; tags: N-terminal GST; dsDNA, one strand shown
T5 sequence: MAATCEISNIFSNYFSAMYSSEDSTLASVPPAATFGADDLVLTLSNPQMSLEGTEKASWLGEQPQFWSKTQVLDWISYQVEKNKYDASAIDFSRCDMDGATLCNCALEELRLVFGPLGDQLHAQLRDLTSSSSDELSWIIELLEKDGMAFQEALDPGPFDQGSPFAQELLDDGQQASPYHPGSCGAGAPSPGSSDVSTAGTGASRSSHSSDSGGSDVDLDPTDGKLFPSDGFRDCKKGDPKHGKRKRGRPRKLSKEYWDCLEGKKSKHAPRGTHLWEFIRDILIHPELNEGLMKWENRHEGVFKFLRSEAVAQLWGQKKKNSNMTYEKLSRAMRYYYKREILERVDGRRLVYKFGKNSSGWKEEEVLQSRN
Summary of the method: as §1

CRX = CRX (Homo sapiens, UniProt O43186 1-299); conditions: protein: recombinant; tags: N-terminal GST; dsDNA, one strand shown
Chain of CRX (O43186 whole entry): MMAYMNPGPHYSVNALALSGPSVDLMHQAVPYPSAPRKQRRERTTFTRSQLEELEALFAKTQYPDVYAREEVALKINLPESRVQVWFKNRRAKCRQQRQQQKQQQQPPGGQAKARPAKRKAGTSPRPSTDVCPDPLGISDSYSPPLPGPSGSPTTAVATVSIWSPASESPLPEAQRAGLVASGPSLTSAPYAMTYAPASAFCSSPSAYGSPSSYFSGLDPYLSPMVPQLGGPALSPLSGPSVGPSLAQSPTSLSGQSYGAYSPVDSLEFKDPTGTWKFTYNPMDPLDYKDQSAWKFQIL
Summary of the method: as §1

ETV1 = ETV1 (Homo sapiens, UniProt P50549 1-477); conditions: protein: recombinant; tags: N-terminal GST; dsDNA, one strand shown
Chain of ETV1 (P50549 whole entry): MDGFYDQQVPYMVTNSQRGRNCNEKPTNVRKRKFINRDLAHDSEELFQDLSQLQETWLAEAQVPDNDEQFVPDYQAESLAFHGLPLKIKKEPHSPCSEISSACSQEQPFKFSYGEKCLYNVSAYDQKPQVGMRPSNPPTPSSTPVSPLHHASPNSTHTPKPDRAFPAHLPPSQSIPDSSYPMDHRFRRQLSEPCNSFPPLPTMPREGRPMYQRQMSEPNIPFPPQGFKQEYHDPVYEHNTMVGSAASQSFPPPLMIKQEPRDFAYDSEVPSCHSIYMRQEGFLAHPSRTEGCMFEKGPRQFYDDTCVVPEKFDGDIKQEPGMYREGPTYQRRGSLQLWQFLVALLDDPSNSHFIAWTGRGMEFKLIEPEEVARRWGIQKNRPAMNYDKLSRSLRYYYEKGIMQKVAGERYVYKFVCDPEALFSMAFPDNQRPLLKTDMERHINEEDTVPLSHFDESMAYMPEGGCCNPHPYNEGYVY
Summary of the method: as §1

ERF = molecular target: T6, ERF (Homo sapiens, UniProt P50548 1-548); conditions: protein: recombinant; tags: N-terminal GST; dsDNA, one strand shown
T6 sequence: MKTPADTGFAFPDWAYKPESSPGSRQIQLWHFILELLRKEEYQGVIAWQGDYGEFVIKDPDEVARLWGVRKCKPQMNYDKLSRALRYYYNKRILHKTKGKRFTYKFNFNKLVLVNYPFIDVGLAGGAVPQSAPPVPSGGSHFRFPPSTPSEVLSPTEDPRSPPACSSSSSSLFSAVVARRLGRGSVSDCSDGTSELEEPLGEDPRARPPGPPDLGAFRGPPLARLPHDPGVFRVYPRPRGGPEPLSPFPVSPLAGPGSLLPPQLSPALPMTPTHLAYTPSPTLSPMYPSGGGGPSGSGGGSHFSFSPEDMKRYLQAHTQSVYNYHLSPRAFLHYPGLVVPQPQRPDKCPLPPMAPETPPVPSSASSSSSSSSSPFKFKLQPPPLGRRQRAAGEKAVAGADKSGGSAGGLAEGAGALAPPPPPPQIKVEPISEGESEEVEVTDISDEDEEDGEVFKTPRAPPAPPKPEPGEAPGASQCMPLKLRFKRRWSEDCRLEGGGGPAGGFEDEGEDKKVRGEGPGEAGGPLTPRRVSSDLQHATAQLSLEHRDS
Summary of the method: as §1

ETV3L = molecular target: T7, ETV3L (Homo sapiens, UniProt Q6ZN32 1-361); conditions: protein: recombinant; tags: N-terminal GST; dsDNA, one strand shown
T7 sequence: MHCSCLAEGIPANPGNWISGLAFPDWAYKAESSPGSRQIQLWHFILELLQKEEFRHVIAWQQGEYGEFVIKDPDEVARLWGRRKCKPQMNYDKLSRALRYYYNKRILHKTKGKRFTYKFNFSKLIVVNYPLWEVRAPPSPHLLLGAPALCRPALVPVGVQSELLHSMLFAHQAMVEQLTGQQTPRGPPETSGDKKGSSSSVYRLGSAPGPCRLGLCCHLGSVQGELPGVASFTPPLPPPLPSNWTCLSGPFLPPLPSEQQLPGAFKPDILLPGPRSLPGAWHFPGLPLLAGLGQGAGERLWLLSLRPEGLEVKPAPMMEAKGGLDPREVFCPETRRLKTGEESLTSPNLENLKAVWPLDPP
Summary of the method: as §1

ETS2 = molecular target: T8, ETS2 (Homo sapiens, UniProt P15036 1-469); conditions: protein: recombinant; tags: N-terminal GST; dsDNA, one strand shown
T8 sequence: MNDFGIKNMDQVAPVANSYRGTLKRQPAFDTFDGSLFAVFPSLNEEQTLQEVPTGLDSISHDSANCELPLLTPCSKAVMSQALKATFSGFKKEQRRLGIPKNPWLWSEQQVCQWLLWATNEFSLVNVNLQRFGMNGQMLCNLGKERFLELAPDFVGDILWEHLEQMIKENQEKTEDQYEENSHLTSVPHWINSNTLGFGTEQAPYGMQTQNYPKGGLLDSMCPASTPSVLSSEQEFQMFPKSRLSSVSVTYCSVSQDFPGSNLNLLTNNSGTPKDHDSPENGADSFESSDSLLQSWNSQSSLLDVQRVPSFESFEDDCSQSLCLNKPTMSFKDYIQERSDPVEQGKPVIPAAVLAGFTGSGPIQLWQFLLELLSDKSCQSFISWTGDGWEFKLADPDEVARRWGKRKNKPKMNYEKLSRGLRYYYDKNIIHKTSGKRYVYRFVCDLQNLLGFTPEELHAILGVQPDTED
Summary of the method: as §1

SPDEF = molecular target: T9, SPDEF (Homo sapiens, UniProt O95238 1-335); conditions: protein: recombinant; tags: N-terminal GST; dsDNA, one strand shown
T9 sequence: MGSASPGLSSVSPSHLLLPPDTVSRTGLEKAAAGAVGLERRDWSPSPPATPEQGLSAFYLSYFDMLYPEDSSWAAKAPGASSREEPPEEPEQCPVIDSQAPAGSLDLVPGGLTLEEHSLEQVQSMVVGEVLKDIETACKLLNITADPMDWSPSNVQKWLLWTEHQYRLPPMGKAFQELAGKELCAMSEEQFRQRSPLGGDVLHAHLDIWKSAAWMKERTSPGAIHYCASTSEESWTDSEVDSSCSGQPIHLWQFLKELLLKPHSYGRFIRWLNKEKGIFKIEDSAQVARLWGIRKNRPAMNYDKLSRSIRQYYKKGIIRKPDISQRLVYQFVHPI
Summary of the method: as §1

ELF5 = molecular target: T10, ELF5 (Homo sapiens, UniProt Q9UKW6-2 1-255); conditions: protein: recombinant; tags: N-terminal GST; dsDNA, one strand shown
T10 sequence: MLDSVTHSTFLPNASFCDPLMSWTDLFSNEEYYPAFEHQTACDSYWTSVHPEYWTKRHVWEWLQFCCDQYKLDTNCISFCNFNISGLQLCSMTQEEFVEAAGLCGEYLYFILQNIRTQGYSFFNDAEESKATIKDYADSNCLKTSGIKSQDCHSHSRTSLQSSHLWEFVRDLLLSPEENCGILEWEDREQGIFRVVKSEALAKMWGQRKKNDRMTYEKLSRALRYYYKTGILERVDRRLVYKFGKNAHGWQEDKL
Summary of the method: as §1

ETV3 = molecular target: T11, ETV3 (Homo sapiens, UniProt P41162-2 1-143); conditions: protein: recombinant; tags: N-terminal GST; dsDNA, one strand shown
T11 sequence: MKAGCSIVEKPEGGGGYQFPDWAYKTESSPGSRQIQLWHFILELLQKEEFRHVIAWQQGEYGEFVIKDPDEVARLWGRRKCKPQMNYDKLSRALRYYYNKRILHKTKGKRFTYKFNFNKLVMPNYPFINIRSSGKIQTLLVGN
Summary of the method: as §1

ETV6 = ETV6 (Homo sapiens, UniProt P41212 1-452); conditions: protein: recombinant; tags: N-terminal GST; dsDNA, one strand shown
Chain of ETV6 (P41212 whole entry): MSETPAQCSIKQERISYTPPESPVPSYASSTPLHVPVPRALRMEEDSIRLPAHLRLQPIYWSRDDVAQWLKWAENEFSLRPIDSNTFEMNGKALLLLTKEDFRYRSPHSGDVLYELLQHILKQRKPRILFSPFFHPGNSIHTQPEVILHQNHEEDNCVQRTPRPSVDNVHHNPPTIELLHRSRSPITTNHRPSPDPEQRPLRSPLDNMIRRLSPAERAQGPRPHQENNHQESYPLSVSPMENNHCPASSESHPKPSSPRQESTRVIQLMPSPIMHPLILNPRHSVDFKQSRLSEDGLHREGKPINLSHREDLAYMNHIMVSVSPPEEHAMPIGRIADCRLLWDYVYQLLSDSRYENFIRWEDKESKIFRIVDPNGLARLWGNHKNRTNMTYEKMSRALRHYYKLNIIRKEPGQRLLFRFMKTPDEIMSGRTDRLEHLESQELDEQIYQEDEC
Summary of the method: as §1

ETV7 = molecular target: T12, ETV7 (Homo sapiens, UniProt Q9Y603 1-341); conditions: protein: recombinant; tags: N-terminal GST; dsDNA, one strand shown
T12 sequence: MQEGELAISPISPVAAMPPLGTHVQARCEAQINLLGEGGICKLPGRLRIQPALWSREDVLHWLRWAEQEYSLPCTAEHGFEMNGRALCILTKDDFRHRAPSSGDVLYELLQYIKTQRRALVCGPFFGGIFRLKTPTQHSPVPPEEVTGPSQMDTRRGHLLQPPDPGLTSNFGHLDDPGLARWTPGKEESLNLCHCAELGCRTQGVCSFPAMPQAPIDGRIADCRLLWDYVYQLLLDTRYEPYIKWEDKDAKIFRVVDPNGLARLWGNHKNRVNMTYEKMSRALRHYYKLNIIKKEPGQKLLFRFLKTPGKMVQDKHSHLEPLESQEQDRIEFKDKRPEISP
Summary of the method: as §1

Sequence	binding signal (FEV)	binding signal (ETV5)	binding signal (HSF1)	binding signal (SPIC)	binding signal (ELF4)	binding signal (ELK4)	binding signal (ETV2)	binding signal (ELF3)	binding signal (CRX)	binding signal (ETV1)	binding signal (ERF)	binding signal (ETV3L)	binding signal (ETS2)	binding signal (SPDEF)	binding signal (ELF5)	binding signal (ETV3)	binding signal (ETV6)	binding signal (ETV7)
TCTACA	1.2 fold enrichment (6-mer frequency, TF over GST control)	1.18 fold enrichment (6-mer frequency, TF over GST control)	1.39 fold enrichment (6-mer frequency, TF over GST control)	1.44 fold enrichment (6-mer frequency, TF over GST control)	1.15 fold enrichment (6-mer frequency, TF over GST control)	1.17 fold enrichment (6-mer frequency, TF over GST control)	1.18 fold enrichment (6-mer frequency, TF over GST control)	1.22 fold enrichment (6-mer frequency, TF over GST control)	1.17 fold enrichment (6-mer frequency, TF over GST control)	1.16 fold enrichment (6-mer frequency, TF over GST control)	1.31 fold enrichment (6-mer frequency, TF over GST control)	1.21 fold enrichment (6-mer frequency, TF over GST control)	1.29 fold enrichment (6-mer frequency, TF over GST control)	1.27 fold enrichment (6-mer frequency, TF over GST control)	1.19 fold enrichment (6-mer frequency, TF over GST control)	1.18 fold enrichment (6-mer frequency, TF over GST control)	1.19 fold enrichment (6-mer frequency, TF over GST control)	
TACTGA	1.03 fold enrichment (6-mer frequency, TF over GST control)	1.13 fold enrichment (6-mer frequency, TF over GST control)	1.07 fold enrichment (6-mer frequency, TF over GST control)	1.03 fold enrichment (6-mer frequency, TF over GST control)	1.11 fold enrichment (6-mer frequency, TF over GST control)	1.32 fold enrichment (6-mer frequency, TF over GST control)	1.12 fold enrichment (6-mer frequency, TF over GST control)	1.2 fold enrichment (6-mer frequency, TF over GST control)	1.2 fold enrichment (6-mer frequency, TF over GST control)	1.02 fold enrichment (6-mer frequency, TF over GST control)	1.17 fold enrichment (6-mer frequency, TF over GST control)	1.13 fold enrichment (6-mer frequency, TF over GST control)	1.1 fold enrichment (6-mer frequency, TF over GST control)	1.14 fold enrichment (6-mer frequency, TF over GST control)		1.11 fold enrichment (6-mer frequency, TF over GST control)		1.01 fold enrichment (6-mer frequency, TF over GST control)
